Results taken from PubChem BioAssay (Tox21).
Several values for one entry are separate records, joined by “and”; a condition that tells them apart may be missing. Identical values can stand only once. Records with an inconclusive call do not appear. Where a call stands in place of a potency, no number is given. Activity calls are given as the source filed them. Calls follow the shape of the full dose curve.

Assay: p53 small molecule agonists, cell-based qHTS assay with rat liver microsomes: qHTS cell viability counter screen (AID 1963580); also: nearly all actives have a fitted effect of over 45% in size
Settings: p53RE-bla HCT-116 + rat microsomes, ATP viability, 16 h; series mostly up to 66 µM
Excerpt: National Center for Advancing Translational Sciences [NCATS]
Division of Preclinical Innovation [DPI]
U.S. Environmental Protection Agency [EPA]
National Institutes of Environmental Health Sciences [NIEHS]
National Toxicology Program [NTP]
U.S. Food and Drug Administration [FDA]
p53, a tumor suppressor protein, is activated following cellular insult, including DNA damage and other cellular stresses. The activation of p53 regulates cell fate by inducing DNA repair, cell cycle arrest, apoptosis, or cellular senescence. The activation of p53, therefore, is a good indicator of DNA damage and other cellular stresses. The CellSensor p53RE-bla HCT-116 cell line contains a stably integrated beta-lactamase reporter gene under control of the p53 response elements. The activation of the reporter gene under culture conditions can be detected by fluorescence intensity. This cell line was used to screen the Tox21 10K compound library in the condition of presence of rat liver microsomes and to identify agonists that activate the p53 signaling pathway after in vitro metabolic activation (Ooka et al., Archive of Toxicology 96:1975-1987, 2022). The cytotoxicity of the Tox21 compound library against the p53 RE-bla HCT-116 cell line was tested in parallel by measuring the intra cellular ATP content in the same wells.
Tox21 Assay Protocol Summary:
The p53RE-bla cells were dispensed at 4,000cells/3ul/well in 1536-well black-clear bottom plates. After the assay plates were incubated at 37 C, 5% CO2 incubator for 5 hours, 23 nL of compounds dissolved in DMSO, positive controls or DMSO only was transferred to the assay plate. Following compound addition, 3 uL of rat liver microsomes (Molecular Toxicology, Boone, NC) at final concentration of 0.5 mg/mL and 1uL of B-Nicotinamide adenine dinucleotide 2'-phosphate (NADPH) at final concentration of 0.5 mg/mL were transferred to the assay plate. The plates were incubated at 37 C for 16 hours. 1 uL of LiveBLAzer detection mixture was added to each well and the plates were incubated at room temperature in the dark for 2 h. Fluorescence intensity at 460 and 530 nm emission and 405 nm excitation were measured by an Envision plate reader. For cell viability readout that measures cytotoxicity, 4 ul/well of CellTiter-Glo reagent was added into the assay plates using a Flying Reagent Dispenser. After 30 min incubation at room temperature, the luminescence intensity in the plates was measured using a ViewLux plate reader.
Potency is read from the fitted curve at half-maximal effect.

Structure (SMILES) | Potency
Nc1ccc(S(=O)(=O)Nc2nccs2)cc1 | inactive
NCCCCCCN | inactive
C=CCOC(=O)CC(C)C | inactive
CNC[C@H](O)c1cccc(O)c1 | inactive
COCCOCCOC | inactive
O=S(=O)(O)c1ccc2cc(O)ccc2c1 | inactive
Cc1ccccc1C=O | inactive
CCCCCCCCCCCO | inactive
Cc1cccc(C)c1 | inactive
CC1(C)NC(=O)N(c2ccc([N+](=O)[O-])c(C(F)(F)F)c2)C1=O | inactive
CCCCCCC(C)(C)S | inactive
CN(C)CCOC(C)(c1ccccc1)c1ccccn1 (stereo not given) | inactive
CCNc1cccc(C)c1 | inactive
CCCOC(=O)NCCCN(C)C | inactive
Brc1ccc(Oc2ccc(Br)cc2)cc1 | inactive
CCCCC(C=O)CC (stereo not given) | inactive
CCCCCCc1ccc(O)cc1O | inactive
Nc1cc(Cl)c(N)c(Cl)c1 | inactive
CSc1ccc(Cl)cc1 | inactive
Nc1ccc(Cl)cc1Cl | inactive

Structure (SMILES) | Potency
NCCN | inactive
COc1ccc(C(Cl)=C(c2ccc(OC)cc2)c2ccc(OC)cc2)cc1 | inactive
CC1=C(/C=C/C(C)=C/C=C/C(C)=C/C(=O)O)C(C)(C)CCC1 | inactive
COCCCN | inactive
O=C(O)c1ccccc1Nc1cccc(C(F)(F)F)c1 | inactive
Nc1ccc(S(=O)(=O)Nc2cnc3ccccc3n2)cc1 | inactive
CC(C)(C#N)c1cc(Cn2cncn2)cc(C(C)(C)C#N)c1 | inactive
Oc1c(Cl)cc(Cl)c(Cl)c1Cc1c(O)c(Cl)cc(Cl)c1Cl | 18.2 µM (active) and 32.4 µM (active)
C=C(C)C1CC=C(C)CC1 (stereo not given) | inactive
O=C(Oc1ccccc1)c1ccccc1O | inactive
CNC(=S)N(C)C | inactive
O=C(O)Cn1c(=O)n(Cc2ccc(Br)cc2F)c(=O)c2ccc(Cl)cc21 | inactive
Cc1ccc(C(C)C)c(O)c1 | inactive
CCCCCCCCCCCC[N+](C)(C)C | inactive
N[C@@H](Cc1cc(I)c(Oc2ccc(O)c(I)c2)c(I)c1)C(=O)O | inactive
CCCCNS(=O)(=O)c1ccccc1 | inactive
C#C[C@]1(O)CC[C@H]2[C@@H]3CCC4=CC(=O)CC[C@@H]4[C@H]3CC[C@@]21CC | inactive
C=C(C)CNCC | inactive
CCCN(CCC)C(=O)SCC | inactive
Cc1ccc2c(n1)Oc1ccc(C(C)C(=O)OCC(=O)N(C)C)cc1C2 (stereo not given) | inactive
